Assay results published in the supplement of paper PMC10121225.
Where a name gives a salt, the structure may show the parent alone.

Tested on: hN + hpA co-culture (H1 iNGN2 human neurons + human primary astrocytes)
Assay: presynaptic density (SYNAPSIN1 puncta per MAP2 neurite area), Z-score vs DMSO controls; higher = more presynaptic puncta (synapse-promoting)
Conditions: 3 µM; 72 h
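Further: immunostained co-cultures imaged by high-content microscopy, Z-score per plate against mean and SD of 0.1% DMSO wells, compounds added on differentiation day 18, analysed day 21.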

SMILES	presynaptic density (Z-score)
Cc1cc(Nc2cc(N3CCN(C)CC3)nc(Sc3ccc(NC(=O)C4CC4)cc3)n2)n[nH]1	-2.31
C#CCC(Cc1cnc2nc(N)nc(N)c2n1)c1ccc(C(=O)N[C@@H](CCC(=O)O)C(=O)O)cc1 (stereo partly drawn) [Pralatrexate]	0.0678
O=C1[C@H](Cc2ccc(O)cc2)N2C(=O)CCN(C(=O)NCc3ccccc3)[C@H]2CN1Cc1cccc2ccccc12	-0.969
NC(=O)c1ncn([C@@H]2O[C@H](CO)[C@@H](O)[C@H]2O)c1N	0.26
COc1cc2c(cc1OC)[C@@H]1Cc3ccc(OC)c(OC)c3CN1CC2 [Rotundine]	-0.985
O=C(Nc1ccccc1)N1CCN(c2nc(-c3ccccc3)ns2)CC1	-0.242
O=C1NC(=O)/C(=C/c2cccc(C(F)(F)F)c2)S1	-1.18
CC(C)CCN1c2nc(Nc3cc(F)c(O)c(F)c3)ncc2N(C)C(=O)C1C (stereo not drawn)	2.11
O=C1NC(=O)C(c2ccccc2[N+](=O)[O-])=C1Nc1ccc(O)c(Cl)c1	-0.662
O=C(Nc1ccccc1-c1cn2c(CN3CCNCC3)csc2n1)c1cnc2ccccc2n1	-1.26
COc1cc(-c2ncn(/C=C\C(=O)OC(C)C)n2)cc(C(F)(F)F)c1	-0.959
O=C(O)c1cccc(-c2noc(-c3ccccc3F)n2)c1 [Ataluren (PTC124)]	-0.0102
COc1ccnc2[nH]cc(C(=O)C(=O)N3CCN(C(=O)c4ccccc4)C[C@H]3C)c12	0.386
N#Cc1c(O)c2c(-c3ccc(-c4ccccc4O)cc3)csc2[nH]c1=O	-1.26
COc1cccc2c1C(=O)c1c(O)c3c(c(O)c1C2=O)C[C@@](O)(C(C)=O)C[C@@H]3O[C@H]1C[C@H](N)[C@H](O)[C@H](C)O1 [Daunorubicin HCl]	0.0215
Cc1ccc2nc(NC(=O)CSc3nc4c(c(=O)n3-c3ccccc3)SCC4)sc2c1	-0.234
COc1ccc2cc([C@H](C)C(=O)O)ccc2c1 [Naproxen]	-1.04
CCCSc1nc(N[C@@H]2C[C@H]2c2ccc(F)c(F)c2)c2nnn([C@@H]3C[C@H](OCCO)[C@@H](O)[C@H]3O)c2n1 [Ticagrelor]	-0.848
C=CC(=O)Nc1cccc(Oc2nc(Nc3ccc(N4CCN(C)CC4)cc3OC)ncc2Cl)c1	-0.275

SMILES	presynaptic density (Z-score)
Cc1cnc(-c2cc(N3CCN(C(=O)CCS(C)(=O)=O)CC3)ncc2Cl)c(C)c1	-1.22
Cc1ccc(S(=O)(=O)NC(=O)NN2CC3CCCC3C2)cc1 (stereo not drawn)	0.0878
Cc1[nH]c2ccccc2c1C1=C(NCCc2ccc(F)cc2)C(=O)N(C)C1=O	-0.562
NC(=O)c1ccc(-c2nc(-c3ccc4c(c3)OCO4)c(-c3ccccn3)[nH]2)cc1	0.232
CC(C)n1c(/C=C/C(O)CC(O)CC(=O)O)c(-c2ccc(F)cc2)c2ccccc21 (stereo not drawn) [Fluvastatin Sodium]	1.53
CC(=O)Nc1nc2c(Oc3cc(-c4ccc(C(F)(F)F)cc4)ncn3)cccc2s1	0.208
C[C@]12C=CC(=O)N[C@@H]1CC[C@@H]1[C@@H]2CC[C@]2(C)[C@@H](C(=O)Nc3cc(C(F)(F)F)ccc3C(F)(F)F)CC[C@@H]12 [Dutasteride]	-1.23
CC(NC(=O)C(O)c1cc(F)cc(F)c1)C(=O)NC1C(=O)N(C)c2ccccc2-c2ccccc21 (stereo not drawn)	0.0312
CC1=C(/C=C/C(C)=C/C=C/C(C)=C\C(=O)O)C(C)(C)CCC1 [Isotretinoin]	-2.56
CCOC(=O)C1=C(C)NC(C)=C(C(=O)OC)C1c1cccc(Cl)c1Cl (stereo not drawn) [Felodipine]	-1.18
CO[C@H]1C[C@@H]2CC[C@@H](C)[C@@](O)(O2)C(=O)C(=O)N2CCCC[C@H]2C(=O)O[C@H]([C@H](C)C[C@@H]2CC[C@@H](OCCO)[C@H](OC)C2)CC(=O)[C@H](C)/C=C(\C)[C@@H](O)[C@@H](OC)C(=O)[C@H](C)C[C@H](C)/C=C/C=C/C=C/1C [Everolimus (RAD001)]	-1.63
CCc1c2c(nc3ccc(O)cc13)-c1cc3c(c(=O)n1C2)COC(=O)[C@]3(O)CC	0.761
Cc1cccc(-c2nn3c(c2-c2ccnc4ccc(C(N)=O)cc24)CCC3)n1	0.336
CC(C)(C)c1nc(-c2cccc(NS(=O)(=O)c3c(F)cccc3F)c2F)c(-c2ccnc(N)n2)s1	0.941
O=C1C(=O)N(Cc2ccc(Cl)c(Cl)c2)c2ccccc21 [1-[(3 4-Dichlorophenyl)methyl]-1H-indole-2 3-dione]	-0.359
CC[C@@H]1C(=O)N(C)c2cnc(Nc3ccc(C(=O)NC4CCN(C)CC4)cc3OC)nc2N1C1CCCC1	-2.32
C=CCNC1=C2C[C@@H](C)C[C@H](OC)[C@H](O)[C@@H](C)/C=C(\C)[C@H](OC(N)=O)[C@@H](OC)/C=C\C=C(/C)C(=O)NC(=CC1=O)C2=O [17-AAG (Tanespimycin)]	0.868
CCOC(=O)[C@H](CCc1ccccc1)N[C@@H](C)C(=O)N1C(=O)N(C)C[C@H]1C(=O)O [Imidapril HCl]	-0.0695
CC(C)(F)C[C@H](N[C@@H](c1ccc(-c2ccc(S(C)(=O)=O)cc2)cc1)C(F)(F)F)C(=O)NC1(C#N)CC1 [Odanacatib (MK-0822)]	-0.252
